Inconclusive results are not listed. Active and inactive are the calls of the source. The calls were made as follows: active = hit-call score of the fitted dose curve at least 0.9, where 1 is the maximum; inconclusive = response in the unintended direction; inactive = score below 0.9.
target: Androgen receptor (Homo sapiens) (UniProt P10275); assay: ATG_AR_TRANS: Attagene TRANS-FACTORIAL HepG2 Assay for human Androgen Receptor (AR) (AID 2282973); settings: HepG2 Attagene TRANS-FACTORIAL AR reporter transcription
Summary of the method: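 Transfected HepG2, 24 h treatment, chimeric NR-Gal4 driving GAL4-UAS reporters. mRNA induction by RT-PCR/capillary electrophoresis fluorescence; DMSO as negative control and baseline.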

Sequence of Androgen receptor (Homo sapiens) (P10275 whole entry, looked up, the tested form may be a part): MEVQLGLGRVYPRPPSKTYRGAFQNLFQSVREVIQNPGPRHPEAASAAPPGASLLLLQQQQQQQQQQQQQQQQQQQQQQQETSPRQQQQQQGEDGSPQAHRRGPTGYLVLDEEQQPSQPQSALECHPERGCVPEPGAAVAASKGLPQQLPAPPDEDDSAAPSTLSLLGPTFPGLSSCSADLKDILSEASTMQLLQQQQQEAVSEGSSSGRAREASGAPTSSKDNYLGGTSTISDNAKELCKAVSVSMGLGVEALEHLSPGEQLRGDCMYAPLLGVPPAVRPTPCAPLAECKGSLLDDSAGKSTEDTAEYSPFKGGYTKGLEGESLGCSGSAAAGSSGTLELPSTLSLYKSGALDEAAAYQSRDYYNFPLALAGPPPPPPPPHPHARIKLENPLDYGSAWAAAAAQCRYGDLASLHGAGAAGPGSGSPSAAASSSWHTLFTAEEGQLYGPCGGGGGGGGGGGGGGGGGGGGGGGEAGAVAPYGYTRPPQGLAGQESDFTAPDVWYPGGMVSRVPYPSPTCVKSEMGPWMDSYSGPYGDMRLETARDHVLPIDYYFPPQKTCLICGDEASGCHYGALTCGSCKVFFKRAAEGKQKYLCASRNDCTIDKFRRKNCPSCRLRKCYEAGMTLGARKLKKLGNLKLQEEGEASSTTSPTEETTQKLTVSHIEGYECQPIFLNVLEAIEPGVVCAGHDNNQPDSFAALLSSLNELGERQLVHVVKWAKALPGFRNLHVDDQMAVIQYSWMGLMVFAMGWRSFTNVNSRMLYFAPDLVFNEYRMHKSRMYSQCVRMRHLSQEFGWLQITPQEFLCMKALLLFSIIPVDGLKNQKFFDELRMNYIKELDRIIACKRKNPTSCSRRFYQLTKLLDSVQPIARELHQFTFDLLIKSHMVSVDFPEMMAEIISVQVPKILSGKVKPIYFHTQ

Structure (SMILES) | outcome
CC(=O)OC1CCCCC1 | inactive
CC(=O)O[C@@H]1CC2CCC1(C)C2(C)C (stereo partly specified) | inactive
CCCCCCCCCCCCC[N+](C)(C)Cc1ccccc1 | inactive
CCCCC(CC)COC(=O)/C=C/c1ccc(OC)cc1 (stereo unspecified) | inactive
C=CC(=O)OCC(F)(F)C(F)(F)C(F)(F)C(F)(F)COC(=O)C=C | inactive
FC(F)(F)C1(F)C(F)(F)C(F)(F)C(F)(F)C1(F)F | inactive
NCCCN1CCN(CCCN)CC1 | inactive
C[C@H]1C[C@@H]2[C@H]([C@@H](O)C[C@@]3(C)[C@H]2CC[C@]3(O)C(=O)CO)[C@@]2(C)C=CC(=O)C=C12 | inactive
Cc1cc(NC(=O)C(=O)O)cc(C)c1Oc1ccc(O)c2c1CCC2 | inactive
COC(F)(F)C(F)(C(F)(F)F)C(F)(F)F | inactive
Oc1ccc(-c2ccccc2)c(Cl)c1 | inactive
Cc1ccc2ccc3ccc(C)cc3c2c1 | inactive
COC(=O)c1cccnc1 | inactive
Nc1c(Cl)cc(Cl)cc1[N+](=O)[O-] | inactive
COCc1c(C(C)C)nc(C(C)C)c(/C=C/[C@@H](O)C[C@@H](O)CC(=O)O)c1-c1ccc(F)cc1 | inactive
O=C1OC(=O)C(F)(F)C1(F)F | inactive
CC1=CC(=O)c2ccccc2C1=O | inactive
O=[N+]([O-])c1ccccc1C(F)(F)F | inactive
NCCNc1cccc2ccccc12 | inactive
C=CC(=O)OCC(CO)(COCC(COC(=O)C=C)(COC(=O)C=C)COC(=O)C=C)COC(=O)C=C | inactive
O=C(O)CCC(F)(F)C(F)(F)C(F)(F)C(F)(F)C(F)(F)F | inactive

Reference: PubChem BioAssay (EPA / NIEHS)
